A word on the inhibition: it is the drop in the measured response relative to a control, in per cent.

Values without a mark were called inactive. Activity calls are given as the source filed them.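 How the source made its calls: active means inhibition at or above 50% relative to wild type and mutant plate controls; inactive means inhibition below 50%.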 Peptide text beside a SMILES is read from it. * marks the point of attachment. Cbz = O=C(OCc1ccccc1)*

Here are results for 39 molecules from PubChem BioAssay.

The nature of this assay: inhibitors of Chlamydomonas gravitaxis, primary screen, whole organism, Chlamydomonas reinhardtii, WT vs cilia-less mutant, absorbance, 96-well (AID 463189).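 Further: 0% = wild type cc124 cells in DMSO and 100% = ciliumless bld1 mutant cells.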 The note with it: OD600 absorbance, 2 days, at 10 µM, active compounds read high.
On to `C=CCN1CCc2c(cc(O)c(O)c2Br)[C@@H](c2ccccc2)C1`, for which the inhibition is 0.67%.

Turning to `CC(N)(C(=O)O)c1ccc(C(=O)O)cc1` (centres undefined), the inhibition was 5.26%. With `COc1ccc(-c2ccc(N)[n+](CCCC(=O)O)n2)cc1`, the inhibition is 7.29%. As for `CC(=O)O[C@]1(C(C)=O)CC[C@H]2[C@@H]3C=C(Cl)C4=CC(=O)[C@@H]5C[C@@H]5[C@]4(C)[C@H]3CC[C@@]21C`, the inhibition was 6.43%. As for `CC(C)[C@H](NC(=O)OCc1ccccc1)C(=O)N[C@H](C=O)Cc1ccccc1` (Cbz-Val-Phe-aldehyde), the inhibition was 6.09%. Under `S=C(S)N1CCCC1` stands 21.2%; under `Ic1ccc(N2CCN(Cc3c[nH]c4ncccc34)CC2)cc1`, 7.68%. Regarding `COc1cc(=O)n(C)c2c(OCC(O)C(C)(C)O)cccc12` (centres undefined), the inhibition was -8.37%. `CC(COc1ccc(/C=C/c2ccccc2)cc1)[N+](C)(C)C` (centres undefined): the inhibition was 52% (active). Then `COc1cccc(OC)c1OCCNCC1CSc2ccccc2O1` (centres undefined), with 10.3%. Then `CC(C)(C)c1ccc(S(=O)(=O)/C=C/C#N)cc1`, with 155% (active); and `COc1cc(CNC(=O)CCCCCCC(C)C)ccc1O`, with -1.4%.

Turning to `CN(Cc1cnc2nc(N)nc(N)c2n1)c1ccc(C(=O)N[C@H](CCC(=O)O)C(=O)O)cc1`, the inhibition is -2.58%. Under `O=C1NC(c2cccc([N+](=O)[O-])c2)=CCN1c1ccccc1O` stands -0.979%. Then `COc1cc2c(cc1C(F)(F)F)N(C(=O)Nc1cc(F)cc(-c3cccnc3)c1)CC2`, with 0.852%; and `N=C(N)SCCc1cnc[nH]1`, with 2%; and `COc1ccc2[nH]cc(CCNC(C)=O)c2c1`, with 13.5%. Then `NCCc1cnc[nH]1`, with 2.56%.

Take `O=C(O)CN(CCOCCOCCN(CC(=O)O)CC(=O)O)CC(=O)O`: the inhibition was 3.4%. With `CC(C)(C)c1onc(OCP(=O)(O)O)c1CC(N)C(=O)O` (centres undefined), the inhibition was 9%. Then `Clc1ccc(C(c2ccccc2Cl)C(Cl)Cl)cc1` (centres undefined), with 11.1%; and `O[Si](CCCN1CCCCC1)(c1ccc(F)cc1)C1CCCCC1` (centres undefined), with -1.85%. Then `NC(N)=[N+]1CCc2ccccc2C1`, with -2.7%; and `Nc1ncnc2c1nc(Sc1ccc(Cl)cc1)n2C1OC2COP(=O)(O)O[C@@H]2[C@@H]1O` (some centres undefined), with 9.99%. Then `CN1C(C)(C)CCCC1(C)C`, with 7.18%. For the molecule `NC(=O)c1cccc(N)c1`, the inhibition is 3.55%. As for `O=C(O)CCCCCC[C@H]1C(=O)NC(=O)N1CC[C@@H](O)C1CCCCC1`, the inhibition is -0.469%. Then `CC(C)(Oc1ccc(C2CC2(Cl)Cl)cc1)C(=O)O` (centres undefined), with 1.41%; and `CCCCN1CCC(n2c(=O)[nH]c3ccccc32)CC1`, with 4.67%; and `NC[C@@H]1O[C@H](C23CC4CC(CC(C4)C2)C3)Cc2c1ccc(O)c2O`, with 0.204%. Then `C[n+]1cc2c3c(ccc2c2ccc4cc5c(cc4c21)OCO5)OCO3`, with 145% (active); and `Brc1ccc([C@H]2CN3CCSC3=N2)cc1`, with 123% (active).

For `Nc1nc(Nc2ccccc2)nc2c1ncn2[C@@H]1O[C@H](CO)[C@H](O)C1O` (some centres undefined), the inhibition is -1.98%. Then `NC(N)=NCCCCN=C(N)N`, with -4.67%; and `NC(C(=O)N[C@@H]1C(=O)N2C(C(=O)O)=C(Cl)CS[C@H]12)c1ccccc1` (some centres undefined), with 7.28%; and `O=C(O)C1=CCNCC1`, with 0.676%.

As to `O=C1N(c2ccccc2)c2ccccc2C1(Cc1ccncc1)Cc1ccncc1`, the inhibition is -3.34%. With `COc1nc(C)nc(Cl)c1NC1=NCCN1`, the inhibition is 1.2%. Then `CC1(C)C(=O)N(CCN2CCC(C(=O)c3ccc(F)cc3)CC2)c2ccccc21`, with 5.57%.
